According to PubChem BioAssay:
Activity calls are given as the source filed them.

Columns and labels:
[1] = small molecules captured by biotinylated probe aFSTL3 – biochemical, small-molecule microarray, fluorescence 635/667, stem cell growth factor project, primary screen (AID 1064); details: higher = more signal;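 further: measures binding of the biotinylated anti-FSTL3 antibody to printed compounds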
[2] = binders from COS7 lysate, DM2A8 probe, primary screen, torsin A project, cell lysate, small-molecule microarray, fluorescence 635/667 (AID 1065); details: higher = more signal, COS7 lysate expressing mutant human TOR1A
[3] = small molecules captured by biotinylated probe aFGF2 – biochemical, small-molecule microarray, fluorescence 635/667, stem cell growth factor project, primary screen (AID 1067); details: higher = more signal;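 further: measures binding of biotinylated aFGF2 protein to printed compounds on slides; z-score merges feature fluorescence and signal-to-noise across triplicate slides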
[4] = small molecules captured by biotinylated probe aFGF10 – biochemical, small-molecule microarray, fluorescence 635/667, stem cell growth factor project, primary screen (AID 1071); details: higher = more signal;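 further: score merges 667 nm spot intensity and signal to noise from triplicate slides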
[5] = target: Neurogenic locus notch homolog protein 2 (Homo sapiens) (UniProt Q04721); assay: small molecules binding Notch2 protein – biochemical, small-molecule microarray, 635 nm fluorescence, stem cell growth factors, primary screen (AID 1073); details: higher = more signal
[6] = target: Pro-neuregulin-1, membrane-bound isoform (Homo sapiens) (UniProt Q02297); assay: small molecules binding neuregulin-1 protein – biochemical, small-molecule microarray, fluorescence 635/667, psychiatric disease protein project, primary screen (AID 1075); details: NRG1 binding, 635 nm fluorescence, higher = more signal;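 further: score combines 667 nm spot fluorescence with signal to noise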
[7] = tested on: Neuregulin-1 EGF-like domain; assay: small molecules binding NRG1 EGF domain – biochemical, small-molecule microarray, 635 nm fluorescence, primary screen (AID 1081); details: higher = more signal;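 further: binding of the protein to compounds printed on small-molecule microarray slides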
[8] = FRG1 expression reporter modulators in myotubes – cell-based, C2C12 myotubes, firefly/Renilla luciferase, luminescence, FRG1 inhibition for FSHD, primary screen (AID 1084); details: FRG1 promoter luciferase, higher = more signal, called active from +8 up or from −8 down
[9] = small molecules captured by biotinylated probe aFST – biochemical, small-molecule microarray, fluorescence 635/667, stem cell growth factor project, primary screen (AID 1086); details: higher = more signal;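 further: score merges 667 nm fluorescence with signal-to-noise of each printed compound spot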
[10] = binders of probe aHhip on microarray, primary screen, stem cell growth factor project, biochemical, small-molecule microarray, fluorescence 635/667 (AID 1087); details: higher = more signal;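 further: score merges spot fluorescence at 667nm with spot signal to noise ratio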
[11] = tested on: PRMT1 (protein arginine N-methyltransferase 1); assay: small molecules binding arginine methyltransferase PRMT1 – biochemical, small-molecule microarray, 635 nm fluorescence, primary screen (AID 1088); details: higher = more signal;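 further: binding of Prmt1 protein to compounds spotted on small-molecule microarray slides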
[12] = growth effects on S. cerevisiae YJM789 – YJM789 clinical isolate, OD600, 24 h, basal, primary screen (AID 1089); details: higher = more signal, called active from +8 up or from −8 down;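 further: growth of clinical yeast isolate S. cerevisiae YJM 789 seeded 1000 cells per well; test concentration not given here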
[13] = S. pombe growth modifiers, basal conditions – strain 972, OD600, 24 h, no modulator, primary screen (AID 1090);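 further: basal condition with compound alone and no growth modifier present; test concentration not given here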; details: S. pombe 972 growth, higher = more signal, called active from +8 up or from −8 down
[14] = budding yeast growth modifiers under rapamycin – strain BY4716, OD600, 96 h, primary screen (AID 1091); further: test concentration not given here; details: S. cerevisiae BY4716 + rapamycin, higher = more signal, called active from +8 up or from −8 down
[15] = target: Torsin-1A-interacting protein 2 (Homo sapiens) (UniProt Q8NFQ8); assay: small molecules binding lysate-expressed LULL1 – cell lysate, human LULL1 lysate, 635/667 nm fluorescence, primary screen (AID 1092); details: small-molecule microarray, hLULL1 lysate binding, 635 nm fluorescence; higher = more signal;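 further: probe is lysate of COS7 cells overexpressing human LULL1; score merges per-feature 667 nm fluorescence with signal-to-noise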
[16] = optical density change of DRC41 E. coli – strain DRC41, OD650, 24 h, E. coli filamentation project, primary screen (AID 1093);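 further: MC1000 strain lacking acrAB efflux and sulA so SOS filamentation is blocked; test concentration not given here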; details: E. coli DRC41 growth, higher = more signal, called active from +8 up or from −8 down
[17] = probe aLefty2 binding to arrayed compounds – biochemical, biotinylated probe, 635/667 nm fluorescence, primary screen (AID 1094); details: small-molecule microarray, higher = more signal;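 further: score merges spot fluorescence near 667 nm with spot signal-to-noise ratio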
[18] = tested on: Noggin (protein binding on small-molecule microarray); assay: small molecules binding Noggin protein – biochemical, 635/667 nm fluorescence, primary screen (AID 1095); details: 635 nm fluorescence, higher = more signal;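 further: score merges 667 nm feature fluorescence with signal to noise over triplicate slides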
[19] = target: Neurogenic locus notch homolog protein 3 (Homo sapiens) (UniProt Q9UM47); assay: small molecules binding NOTCH3 protein – biochemical, 635/667 nm fluorescence, primary screen (AID 1096); details: small-molecule microarray, 635 nm fluorescence, higher = more signal
[20] = probe aEGFR binding to arrayed compounds – biochemical, biotinylated probe, 635/667 nm fluorescence, primary screen (AID 1097); details: small-molecule microarray, higher = more signal;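 further: probe is a biotinylated anti-EGFR antibody binding compounds printed on slides; score combines fluorescence near 667 nm and signal to noise of each spot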

Sequence of Neurogenic locus notch homolog protein 2 (Homo sapiens) (Q04721 whole entry, looked up, canonical isoform): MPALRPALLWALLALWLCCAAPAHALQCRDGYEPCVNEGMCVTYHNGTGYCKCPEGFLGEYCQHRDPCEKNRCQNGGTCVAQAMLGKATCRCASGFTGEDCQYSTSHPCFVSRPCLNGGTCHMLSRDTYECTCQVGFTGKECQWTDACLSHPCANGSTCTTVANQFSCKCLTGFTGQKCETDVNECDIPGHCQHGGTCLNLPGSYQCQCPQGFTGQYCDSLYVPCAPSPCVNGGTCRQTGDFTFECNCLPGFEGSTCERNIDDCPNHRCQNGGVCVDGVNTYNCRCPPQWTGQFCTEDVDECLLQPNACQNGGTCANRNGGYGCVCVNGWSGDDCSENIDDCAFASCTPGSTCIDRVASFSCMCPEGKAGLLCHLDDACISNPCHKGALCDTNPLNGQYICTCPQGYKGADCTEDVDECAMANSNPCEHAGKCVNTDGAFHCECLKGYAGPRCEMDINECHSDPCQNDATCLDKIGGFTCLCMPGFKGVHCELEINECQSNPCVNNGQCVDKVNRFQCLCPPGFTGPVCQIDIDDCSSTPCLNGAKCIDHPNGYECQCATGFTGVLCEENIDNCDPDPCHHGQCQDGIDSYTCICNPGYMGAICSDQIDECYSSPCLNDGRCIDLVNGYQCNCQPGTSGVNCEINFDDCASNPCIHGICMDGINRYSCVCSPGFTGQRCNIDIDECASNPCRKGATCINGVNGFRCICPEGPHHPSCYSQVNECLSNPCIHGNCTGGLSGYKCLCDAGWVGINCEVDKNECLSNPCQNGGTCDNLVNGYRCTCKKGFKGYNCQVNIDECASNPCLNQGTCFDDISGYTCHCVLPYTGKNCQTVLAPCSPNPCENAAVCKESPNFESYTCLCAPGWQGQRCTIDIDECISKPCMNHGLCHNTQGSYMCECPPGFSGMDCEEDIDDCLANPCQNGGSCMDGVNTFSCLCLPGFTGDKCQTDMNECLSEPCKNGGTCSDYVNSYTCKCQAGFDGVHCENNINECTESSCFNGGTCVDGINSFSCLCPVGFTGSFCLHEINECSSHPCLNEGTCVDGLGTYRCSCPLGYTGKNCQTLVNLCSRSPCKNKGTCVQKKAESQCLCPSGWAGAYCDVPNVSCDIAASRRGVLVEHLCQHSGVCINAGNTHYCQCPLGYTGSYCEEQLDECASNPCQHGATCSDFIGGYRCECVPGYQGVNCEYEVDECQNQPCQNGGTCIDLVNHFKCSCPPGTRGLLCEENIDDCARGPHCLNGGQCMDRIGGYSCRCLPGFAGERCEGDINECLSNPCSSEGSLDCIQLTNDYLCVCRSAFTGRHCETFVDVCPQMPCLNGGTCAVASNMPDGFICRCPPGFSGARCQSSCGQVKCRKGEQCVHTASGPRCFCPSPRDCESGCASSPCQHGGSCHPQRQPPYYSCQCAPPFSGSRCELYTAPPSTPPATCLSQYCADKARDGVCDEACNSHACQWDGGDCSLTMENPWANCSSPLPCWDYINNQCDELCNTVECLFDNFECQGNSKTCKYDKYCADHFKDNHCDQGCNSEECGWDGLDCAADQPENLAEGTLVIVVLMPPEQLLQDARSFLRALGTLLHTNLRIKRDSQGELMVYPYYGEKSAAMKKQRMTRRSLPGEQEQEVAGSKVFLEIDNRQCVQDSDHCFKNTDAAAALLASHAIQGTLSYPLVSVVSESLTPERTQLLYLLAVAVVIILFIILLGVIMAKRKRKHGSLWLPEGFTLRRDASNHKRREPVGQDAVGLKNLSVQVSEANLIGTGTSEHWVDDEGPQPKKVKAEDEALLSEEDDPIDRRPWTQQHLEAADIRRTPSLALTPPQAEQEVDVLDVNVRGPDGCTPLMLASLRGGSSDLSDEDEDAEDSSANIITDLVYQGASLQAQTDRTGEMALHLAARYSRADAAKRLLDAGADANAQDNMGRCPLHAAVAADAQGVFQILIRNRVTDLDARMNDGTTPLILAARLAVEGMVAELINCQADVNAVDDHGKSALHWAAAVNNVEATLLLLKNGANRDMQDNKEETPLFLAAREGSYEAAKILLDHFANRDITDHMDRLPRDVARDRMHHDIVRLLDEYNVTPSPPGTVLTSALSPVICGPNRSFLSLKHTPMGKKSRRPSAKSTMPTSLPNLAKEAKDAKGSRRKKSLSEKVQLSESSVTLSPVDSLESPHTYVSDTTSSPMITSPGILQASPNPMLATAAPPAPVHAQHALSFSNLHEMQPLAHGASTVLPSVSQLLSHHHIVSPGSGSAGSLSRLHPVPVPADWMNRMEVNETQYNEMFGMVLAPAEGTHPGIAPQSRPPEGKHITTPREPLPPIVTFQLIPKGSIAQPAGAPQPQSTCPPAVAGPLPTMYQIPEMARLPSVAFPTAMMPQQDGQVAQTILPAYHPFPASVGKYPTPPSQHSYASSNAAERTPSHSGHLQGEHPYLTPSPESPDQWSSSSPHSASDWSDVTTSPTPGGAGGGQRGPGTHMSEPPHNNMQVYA
Sequence of Pro-neuregulin-1, membrane-bound isoform (Homo sapiens) (Q02297 whole entry, looked up, the tested form may be a part, canonical isoform): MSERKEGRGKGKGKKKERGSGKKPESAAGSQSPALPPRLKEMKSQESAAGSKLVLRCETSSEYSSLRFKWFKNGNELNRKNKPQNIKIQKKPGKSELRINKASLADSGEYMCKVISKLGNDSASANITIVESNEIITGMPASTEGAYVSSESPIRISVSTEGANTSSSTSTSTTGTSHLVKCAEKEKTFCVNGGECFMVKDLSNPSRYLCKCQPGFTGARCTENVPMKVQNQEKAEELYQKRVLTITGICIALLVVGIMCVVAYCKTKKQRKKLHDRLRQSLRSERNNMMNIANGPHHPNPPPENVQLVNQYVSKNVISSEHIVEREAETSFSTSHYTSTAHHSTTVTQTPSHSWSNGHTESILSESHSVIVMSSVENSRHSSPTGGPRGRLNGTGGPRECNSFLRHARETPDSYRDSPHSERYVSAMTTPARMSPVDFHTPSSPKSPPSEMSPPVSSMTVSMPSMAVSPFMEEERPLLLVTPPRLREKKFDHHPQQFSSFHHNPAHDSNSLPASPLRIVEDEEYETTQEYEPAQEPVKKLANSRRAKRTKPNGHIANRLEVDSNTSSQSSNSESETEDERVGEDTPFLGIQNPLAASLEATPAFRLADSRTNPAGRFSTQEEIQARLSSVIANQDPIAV
Sequence of Torsin-1A-interacting protein 2 (Homo sapiens) (Q8NFQ8 whole entry, looked up): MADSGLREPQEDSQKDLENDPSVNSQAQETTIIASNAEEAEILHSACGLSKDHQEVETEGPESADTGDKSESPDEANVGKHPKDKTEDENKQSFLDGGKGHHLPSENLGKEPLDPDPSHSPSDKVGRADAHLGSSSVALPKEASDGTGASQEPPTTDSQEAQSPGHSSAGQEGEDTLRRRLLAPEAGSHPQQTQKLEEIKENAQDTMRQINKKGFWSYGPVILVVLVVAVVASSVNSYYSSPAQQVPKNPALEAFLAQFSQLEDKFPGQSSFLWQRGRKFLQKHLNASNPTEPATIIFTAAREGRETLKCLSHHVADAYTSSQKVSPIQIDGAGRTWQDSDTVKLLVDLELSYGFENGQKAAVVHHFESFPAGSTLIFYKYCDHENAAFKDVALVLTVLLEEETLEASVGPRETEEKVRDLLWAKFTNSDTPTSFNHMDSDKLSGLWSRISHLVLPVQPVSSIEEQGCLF

| SMILES | composite z-score [1] | composite z-score [2] | composite z-score [3] | composite z-score [4] | composite z-score [5] | composite z-score [6] | composite z-score [7] | z-score [8] | composite z-score [9] | composite z-score [10] | composite z-score [11] | z-score [12] | z-score [13] | z-score [14] | composite z-score [15] | z-score [16] | composite z-score [17] | composite z-score [18] | composite z-score [19] | composite z-score [20] |
| --- | --- | --- | --- | --- | --- | --- | --- | --- | --- | --- | --- | --- | --- | --- | --- | --- | --- | --- | --- | --- |
| CN(C)C(=O)[C@@]1(Cc2ccccc2CN=[N+]=[N-])N=C(c2ccc(OCCCO)cc2)O[C@H]1c1ccccc1 | 0.214 | -0.163 | 0.0575 | 0.663 | 0.604 | 1.17 | 0.91 | -2.25 (inactive) | 0.46 | -0.169 | 1.32 | 0.365 (inactive) | 0.0586 (inactive) | 34.7 (active) | 3.32 | 0.632 (inactive) | 0.0561 | 0.788 | 0.301 | -0.0356 |
| COc1ccc(CCNC(=O)[C@@]2(Sc3ccc(C)cc3)CC(=O)N(C3CCCCC3)[C@@H]2c2ccc(CO)cc2I)cc1 | -0.113 | 0.567 | 0.0561 | 0.773 | 1.23 | 1.29 | 1.02 | -1.57 (inactive) | 0.306 | -0.0237 | 1.42 | -1.11 (inactive) | 0.0408 (inactive) | 0.766 (inactive) | 2.71 | -0.0209 (inactive) | -0.0823 | 0.53 | 1.1 | 0.0414 |
| O=C1OCCC/C=C\[C@H]2OC34C=CCN(Cn5nnc6ccccc65)C(=O)[C@H]3N(CCO)C(=O)[C@@H]4C12 (stereo not given in full) | -0.335 | -1.46 | -0.206 | 0.0278 | -0.918 | 1.21 | 1.16 | 0.356 (inactive) | -0.486 | 0.382 | -0.614 | 0.744 (inactive) | -0.0999 (inactive) | -0.277 (inactive) | 1.41 | 2.83 (inactive) | 0.478 | -0.708 | -0.571 | -0.0015 |
| O=C(NCc1ccccc1)[C@@]1(CCS(=O)(=O)c2ccccc2)N=C(c2ccc(OCCCO)cc2)O[C@H]1c1ccccc1 | -0.0744 | 0.345 | 0.115 | 0.488 | 1.56 | 1.82 | 1.19 | -2.73 (inactive) | 1.6 | 0.0274 | 1.56 | 1.72 (inactive) | -0.129 (inactive) | 34.4 (active) | 3.56 | 0.988 (inactive) | 0.215 | 0.878 | 1.06 | 0.116 |
| O=C1O[C@H](c2ccccc2)[C@H](c2ccccc2)N2[C@H]1[C@@H](C(=O)O)[C@]1(C(=O)Nc3ccc(C#CC4=CCCCC4)cc31)[C@H]2c1ccccc1OCCO | 0.943 | 0.914 | -0.0885 | 0.729 | 1.01 | 1.69 | 0.994 | 0.755 (inactive) | 0.792 | 1.13 | 1.53 | 1.07 (inactive) | 1.1 (inactive) | -1.55 (inactive) | 3.1 | -0.273 (inactive) | 0.196 | 1.05 | 0.941 | -0.313 |
